# According to PubChem BioAssay:
# The source made the active and inactive calls.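 How the source made its calls, unless noted: active means z-score of at least 1.8 in each of two replicates, scored against plate mean and spread of sample wells; inactive means the rest.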
# How the values were obtained:
# [1] = viability loss with induced miR-34 in A549 – imaging, A549 dox-inducible miR-34, nuclei and caspase counts, primary screen (AID 1347080;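 active means compounds whose cell count with miR-34 switched on is under 0.7 times the count with it off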; further: test concentration not given here); settings: A549 miR-34 inducible, Hoechst nuclei count, 48 h
# [2] = galactose survival enhancers in mitochondrial complex I cybrids – cell-based, galactose medium, ATP luminescence, primary screen (AID 1645843); settings: complex I mutant cybrid cells, 72 h, stronger effect = higher value;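 further: positive z means more ATP and so rescue of galactose-driven cybrid death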
# [3] = stronger effect = lower value, cell number ratio, induced over uninduced
# [4] = measured here: relative caspase fold change +Dox/-Dox
# [5] = measured here: total cells with miR-34 induction, stronger effect = lower value
# [6] = measured here: total cells without miR-34 induction
SMILES,"fold change [1, 3]","fold change [1, 4]","cell count [1, 5]","cell count [1, 6]",z-score [2]
CC(C)(C)C(O)C=Cc1ccc2c(c1)OCO2 (stereo not given),1.46 (inactive),0.768,8470,5780,-0.12 (inactive)
CC(CCC(=O)O)C1CCC2C3C(=O)CC4CC(=O)CC[C@]4(C)C3CC(=O)[C@]12C (stereo not given in full),0.951 (inactive),0.625,9350,9830,0.29 (inactive)
C[C@]12C=CC(=O)C=C1CCC1C2C(O)C[C@@]2(C)C1CC[C@]2(O)C(=O)COC(=O)CCC(=O)O (stereo not given in full),0.962 (inactive),2.02,7550,7850,1.77 (inactive)
CN1CC(=O)N2C(Cc3c([nH]c4ccccc34)C2c2ccc3c(c2)OCO3)C1=O (stereo not given),0.932 (inactive),1.44,6940,7450,1.56 (inactive)
O=C(OC1C(Oc2ccccc2COC(=O)C2(O)C=CCCC2=O)OC(CO)C(O)C1O)c1ccccc1 (stereo not given),0.897 (inactive),1.99,1640,1830,-1.2 (inactive)
CC(C)CC(NC(=O)C(COC(C)(C)C)NC(=O)C(Cc1ccc(O)cc1)NC(=O)C(CO)NC(=O)C(Cc1c[nH]c2ccccc12)NC(=O)C(Cc1cnc[nH]1)NC(=O)C1CCC(=O)N1)C(=O)NC(CCCN=C(N)N)C(=O)N1CCCC1C(=O)NNC(N)=O (stereo not given),1.04 (inactive),1.1,7490,7190,0.385 (inactive)
Nc1ncnc2c1ncn2C1OC(CO)CC1O (stereo not given),0.896 (inactive),2.91,8910,9950,-0.825 (inactive)
O=C1c2cccc3c2C(CCC3)CN1C1CN2CCC1CC2 (stereo not given),1.56 (inactive),0.609,5340,3420,-0.005 (inactive)
CC(=O)O[C@]1(C(C)=O)CCC2C3C=C(C)C4=CC(=O)CC[C@]4(C)C3CC[C@@]21C (stereo not given in full),0.943 (inactive),1.2,6760,7170,-0.29 (inactive)
CC1CCC2C(C)C(OC(=O)CCC(=O)O)OC3O[C@@]4(C)CCC1[C@]32OO4 (stereo not given in full),0.992 (inactive),1.91,6760,6810,-1.79 (inactive)
CC(C)CC(NC(=O)C(O)C(N)Cc1ccccc1)C(=O)O (stereo not given),0.913 (inactive),1.61,8460,9270,0.29 (inactive)
CNC(=O)[C@H]1O[C@@H](n2cnc3c(NCc4ccc(I)cc4)nc(Cl)nc32)[C@H](O)[C@@H]1O,1.02 (inactive),1.05,5610,5510,1.29 (inactive)
CC(C)OC(=O)CCCC=CCC1C(O)CC(O)C1CCC(O)CCc1ccccc1 (stereo not given),1 (inactive),2.41,9620,9620,-1.17 (inactive)
CC1CC2C3CC(F)C4=CC(=O)C(Cl)=C[C@]4(C)[C@@]3(F)C(O)C[C@]2(C)[C@@]1(O)C(=O)CO (stereo not given in full),0.952 (inactive),1.63,6600,6930,0.895 (inactive)
NC(C(=O)NC1C(=O)N2C(C(=O)O)=C(CSc3cn[nH]n3)CSC12)c1ccc(O)cc1 (stereo not given) (tested in a mixture with another compound),0.899 (inactive),1.68,9710,10800,0.555 (inactive)
CC(C)(C)NC(=O)C1CN(Cc2cccnc2)CCN1CC(O)CC(Cc1ccccc1)C(=O)NC1c2ccccc2CC1O (stereo not given),0.967 (inactive),1.5,9380,9700,1.61 (inactive)
CC1=C(C(=O)O)N2C(=O)C(NC(=O)C(N)c3ccccc3)C2SC1 (stereo not given),0.933 (inactive),1.4,8950,9590,0.52 (inactive)
C=C1C(=CC=C2CCC[C@@]3(C)C2CCC3C(C)CCCC(C)(C)O)CC(O)CC1O (stereo not given in full),0.912 (inactive),1.66,9420,10300,-1.52 (inactive)
CCC(C)C(=O)OC1CCC=C2C=CC(C)C(CCC3CC(O)CC(=O)O3)C21 (stereo not given),0.968 (inactive),0.887,1480,1530,-0.74 (inactive)
CN(C)C1C(=O)C(C(=O)NCN2CCCC2)=C(O)[C@@]2(O)C(=O)C3=C(O)c4c(O)cccc4[C@@](C)(O)C3CC12 (stereo not given in full),0.983 (inactive),1.25,8500,8650,0.465 (inactive)
CCC1=CC2CN(C1)Cc1c([nH]c3ccccc13)[C@@](C(=O)OC)(c1cc3c(cc1OC)N(C)C1[C@@](O)(C(=O)OC)C(OC(C)=O)[C@]4(CC)C=CCN5CC[C@]31C54)C2 (stereo not given in full),1.19 (inactive),1.47,1620,1360,-1.06 (inactive)
CCC(C)C(=O)OC1CC(O)C=C2C=CC(C)C(CCC(O)CC(O)CC(=O)O)C21 (stereo not given),0.961 (inactive),1.91,10300,10800,0.5 (inactive)
COc1ccc(CCCOc2cc(CCn3ccnc3)ccc2OC)cc1,1.41 (inactive),0.402,3260,2300,-1.33 (inactive)
CCN1CCCC1CNC(=O)c1c(O)c(Cl)cc(Cl)c1OC (stereo not given),1.02 (inactive),1.39,9680,9480,0.65 (inactive)
COC1C(OC(C)=O)CC(=O)OC(C)CC=CC=CC(O)C(C)CC(CC=O)C1OC1OC(C)C(OC2C[C@@](C)(OC(=O)CC(C)C)C(O)C(C)O2)C(N(C)C)C1O (stereo not given in full),1.04 (inactive),1.51,9630,9280,-1.59 (inactive)
Cc1ccsc1C(=CCCN1CCCC(C(=O)O)C1)c1sccc1C (stereo not given),0.928 (inactive),1.05,8550,9210,1.02 (inactive)
